A selection: hits, their analogues and other compounds. The true share with any hit is near 7.8%.
LASV entry inh = qHTS for Inhibitors of binding or entry into cells for Lassa Virus | Lassa virus pseudotype entry inhibition, cell reporter | Potency, µM (highest dose often 37.9 µM), for inactives: at the top dose activity change, negative = inhibition, usual class: inhibitors | hit rate 1.2% among 300,000; calls by dose curve; tested in HEK293 cells; note: potency is the fitted concentration of half-maximal effect; nearly all actives have a fitted effect of over 50% in size
VACV Venus inh = qHTS for Stage-Specific Inhibitors of Vaccinia Orthopoxvirus: Venus Reporter Primary qHTS; Vaccinia virus Venus reporter expression, fluorescence; Potency, µM (top dose mostly 36.5 µM), for inactives: top-dose activity change, negative = inhibition, most hits filed as inhibitors; hit rate 0.46% among 330,000; calls by dose curve; tested in A549 cells; note: potency is the fitted concentration of half-maximal effect; nearly all actives have a fitted effect of over 30% in size
MARV entry inh = qHTS for inhibitors of binding or entry into cells for Marburg Virus; Potency, µM (top dose mostly 37.8 µM), without a hit: at the highest dose activity change, negative = inhibition, actives largely listed as inhibitors; hit rate 1.8% among 300,000; AID 540276, 2011; Marburg virus pseudotyped entry inhibition, cell reporter; calls by dose curve; tested in HEK293 cells; note: potency is the fitted concentration of half-maximal effect
Vaccinia mCherry = qHTS for Stage-Specific Inhibitors of Vaccinia Orthopoxvirus: mCherry Reporter Primary qHTS; Vaccinia virus mCherry reporter infection, fluorescence; Potency, µM (titrated, usually from 36.5 µM), without a hit: at the top dose activity change, negative = inhibition, actives largely listed as inhibitors; hit rate 0.63% among 310,000; calls by dose curve; tested in A549 cells; note: potency is the fitted concentration of half-maximal effect; nearly all actives have a fitted effect of over 35% in size
HCV inh = qHTS Assay for Inhibitors of Hepatitis C Virus (HCV); Potency, µM (titrated, usually from 41.8 µM), without a hit: top-dose activity change, negative = inhibition, usual class: inhibitors; Huh7.5.1 HCVcc-Cre infection, luciferase reporter, 44 h; hit rate 3.4% among 340,000; active = well fitted inhibition curve with a large enough effect; inconclusive = small, poorly fitted or top-dose-only effect, or another doubt; inactive = no such curve, though single readings can be large or run the other way; note: potency is the fitted concentration of half-maximal effect
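A cell-based infection assay in which seeded cells (1,000 per well) receive test compound after 4 h, are inoculated with HCVcc-Cre at approximately 0.5 moi, and are incubated 44 h before luminescence detection.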
HCMV inh = qHTS Assay for inhibitors of the human cytomegalovirus (HCMV) | HFF cells, HCMV-luciferase reporter, 72 h; active compounds read low | activity change, negative = inhibition, % at 57.5 µM | hit rate 4.5% among 410,000 | AID 1259415, 2018; in the data active = activity change below about -60%; inconclusive = no clear call, values can overlap the other calls; inactive = above about -39%
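Compounds were evaluated in HFFs infected with an HCMV luciferase reporter virus (MOI 1 PFU/cell). Luciferase in lysates collected 72 h post infection served as the replication measure.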
An asterisk follows results filed as active; i = inactive; ? = inconclusive; . = no result shown; [ ] = another dose, or the depositor's remark. % is set by controls: 0 for no effect and ±100 for the full control effect.

SMILES	LASV entry inh	VACV Venus inh	MARV entry inh	Vaccinia mCherry	HCV inh	HCMV inh
CCCCNc1nc2sc3c(c2c(=O)n1-c1cccc(Cl)c1)CCN(C)C3	-13.5%	-17.0%	?	-1.9%	3.98µM*	-6.5
CCNc1nc(Nc2ccc(C)c(Cl)c2)c2cnn(C)c2n1	.	.	.	.	14.1µM*	-20.2
CCc1ccc(C(=O)Nc2nc3ccccc3[nH]2)cc1	?	?	?	-10.1%	?	-100.7*
COc1ccc(S(=O)(=O)c2ccc(OC)cc2)cc1	-5.6%	-5.2%	?	2.3%	25.9%	-36.3
Cc1cc(Cl)ccc1NC(=O)CN1CCC(C(O)(c2ccccc2)c2ccccc2)CC1	?	-15.8%	?	-11.6%	?	-67.1*
CN1CCN(CCCNC(=O)c2ccc(Cn3c(=S)[nH]c4ccc(Br)cc4c3=O)cc2)CC1	10.0%	-8.9%	?	-2.0%	7.94µM*	18.6
Oc1c(CN2CCOCC2)cc(COCc2ccccc2)c2cccnc12	?	?	?	7.08µM*	?	-95.2*
Cn1ncc2c(Nc3ccc(Cl)c(Cl)c3)ncnc21	.	.	.	.	?	-38.1
Cc1ccc(C)c(-c2cc(C(=O)Nc3cccc(C(=O)O)c3)c3ccccc3n2)c1	18.6%	-6.6%	12.4%[46.1 µM]	-3.9%	1.8%	-14.8
COc1cccc(C(C)(O)c2nc(-c3ccc(Cl)cc3)cs2)c1 (stereo not drawn)	.	-15.4%	.	i	.	11.4
CCN(CC)c1ncnc2c1ncn2Cc1c(Cl)cccc1Cl	?	-14.6%	?	-24.0%	12.6µM*	-2.5
Cc1cc(C)n(-c2nc3ccccc3nc2Nc2ccc3[nH]c(=O)[nH]c3c2)n1	7.4%	-18.8%	-17.9%	-27.6%	11.2µM*	-13.7
COC(=O)[C@@H]1C[C@@H](NC(=O)c2cccc3c(C)c(C)[nH]c23)CN1Cc1cccc2ccccc12	.	16.4%	.	6.7%	.	.
O=C(c1cc2ccc3cccnc3c2[nH]1)N1CCN(c2ccc(Cl)cc2)CC1	16.1%[46.1 µM]	-7.1%	.	-10.6%	.	5.6
CC1CCC(NC(=O)CCc2cn(Cc3ccccc3Cl)c3ccccc23)CC1 (stereo not drawn)	?	-25.4%	.	-18.8%	.	-14.3
CC(=O)Nc1cc(C(=O)N2CCN(C(=O)c3ccco3)CC2)cc2ncn(CCc3ccccn3)c12	.	-2.2%	.	-12.0%	.	.
O=C(Nc1cccnc1)c1cc(-c2ccc(Br)cc2)nc2ccccc12	?	5.2%	?	i	3.16µM*	39.9
COC(=O)c1sc(NC(=O)c2cc3nc(-c4ccc(Br)cc4)cc(C(F)(F)F)n3n2)c(C(=O)OC)c1C	17.7%[46.1 µM]	-10.6%	.	-5.7%	.	-1.0
OCC1(CCCc2ccccc2)CCN(Cc2cnc(N3CCOCC3)s2)CC1	11.2µM*	-16.6%	?	-19.3%	?	-11.3
O=c1[nH]c(=O)n(C2CCCCC2)c(O)c1C1=Nc2ccccc2SC(c2ccc(Cl)cc2)C1 (stereo not drawn)	2.0%[46.1 µM]	-0.6%	-4.2%[46.1 µM]	-9.1%	.	-6.0
CN(C(=O)COC(=O)c1ccccc1OCC(=O)Nc1ccc(Br)cc1)c1ccccc1	.	-13.8%	.	-0.5%	.	.
COc1ccccc1N1CCN(c2nc3c(S(=O)(=O)c4ccc(C)c(C)c4)nnn3c3ccc(Cl)cc23)CC1	.	-17.2%	-13.0%[46.1 µM]	-16.3%	.	15.9
CCOc1ccc(CN2CCCC(CO)(Cc3ccc(F)cc3)C2)cc1 (stereo not drawn)	-40.1%[46.1 µM]	-22.8%	7.94µM*	?	-8.0%	11.5
Cc1cccc(N(Cc2cc(=O)[nH]c3ccccc23)C(=O)CCl)c1	.	12.6µM*	.	?	?	-95.9*
NS(=O)(=O)c1ccc(Sc2nc3ccccc3s2)c([N+](=O)[O-])c1	-8.3%	?	?	?	22.4µM*	-39.9
CC(=O)c1c(C)[nH]c(C(=O)N2CCc3ccccc32)c1C	-4.4%	-7.2%	-0.3%	-12.2%	0.1%	221.1
CCOC(=O)c1c(S(=O)(=O)N2CCCC(C(=O)NCc3ccccc3Cl)C2)c(C)n(C)c1C (stereo not drawn)	5.7%[46.1 µM]	-16.8%	.	-13.2%	.	-10.8
CC1(C)Cc2c(c(N3CCOCC3)nc3sc(C(=O)Nc4ccc(Cl)cc4)c(N)c23)CO1	16.9%[46.1 µM]	8.5%	?	-18.0%	3.6%	94.1
COc1ccc(CN2CCCC(CO)(Cc3ccc(F)cc3F)C2)cc1 (stereo not drawn)	-41.5%[46.1 µM]	-13.8%	10µM*	?	0.9%	-4.4
